# “And” between values parts separate entries of the source, which are not always exact repeats. Identical values can stand only once. Inconclusive results are not listed. A number with no mark means an inactive call. The source made the active and inactive calls. Calls follow the shape of the dose curve; as a rule, active = well fitted inhibition curve with a large enough effect; inconclusive = small, poorly fitted or top-dose-only effect; inactive = no such curve, though single readings can be large or run the other way.
# Biological target: Furin (Homo sapiens) (UniProt P09958)
# Sequence (P09958 whole entry, looked up): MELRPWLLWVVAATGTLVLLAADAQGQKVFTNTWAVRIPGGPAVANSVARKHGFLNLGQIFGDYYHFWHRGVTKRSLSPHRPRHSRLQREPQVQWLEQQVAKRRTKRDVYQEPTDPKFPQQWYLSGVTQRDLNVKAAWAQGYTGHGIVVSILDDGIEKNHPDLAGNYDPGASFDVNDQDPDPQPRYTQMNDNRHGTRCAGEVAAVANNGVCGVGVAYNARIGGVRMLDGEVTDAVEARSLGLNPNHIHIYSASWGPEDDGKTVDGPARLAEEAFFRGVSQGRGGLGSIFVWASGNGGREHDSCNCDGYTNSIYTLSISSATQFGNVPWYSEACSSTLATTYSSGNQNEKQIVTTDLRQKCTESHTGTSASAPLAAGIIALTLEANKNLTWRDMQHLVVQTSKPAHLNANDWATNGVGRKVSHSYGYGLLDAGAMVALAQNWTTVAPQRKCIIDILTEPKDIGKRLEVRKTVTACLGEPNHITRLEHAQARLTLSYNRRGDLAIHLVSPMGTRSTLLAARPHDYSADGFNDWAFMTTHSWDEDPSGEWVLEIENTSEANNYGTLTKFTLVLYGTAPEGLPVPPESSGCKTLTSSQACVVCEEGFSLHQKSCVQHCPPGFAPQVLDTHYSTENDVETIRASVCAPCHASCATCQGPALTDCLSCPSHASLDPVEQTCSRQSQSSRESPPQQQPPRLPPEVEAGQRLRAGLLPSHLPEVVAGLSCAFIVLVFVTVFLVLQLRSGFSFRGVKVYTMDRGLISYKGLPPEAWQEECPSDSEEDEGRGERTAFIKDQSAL
# Assay: Furin counterscreen qHTS for Zika virus inhibitors (AID 1347149); also: nearly all actives have a fitted effect of over 70% in size;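 as to activity change, negative = inhibition: fluorescence gain from furin cutting a BOC-RVRR-AMC peptide substrate over 15 min; top concentration of the series differs between compounds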
# Details: furin enzymatic counterscreen, fluorogenic substrate; series mostly up to 57.5 µM; activity change, negative = inhibition: at the top concentration
# From the text: Avindra Nath, Ph.D., National Institute of Neurological Disorders and Stroke (NINDS), Bethesda, MD
# Radhakrishnan Padmanabhan, Ph.D., Georgetown University (GU), Washington D.C.
# Zika Virus causes congenital defects, including microcephaly and is associated with Guillain-Barre syndrome, eningoencephalitis and myelitis in infected adult. […] Using a target-based approach, we hope to establish a screening paradigm to uncover novel, cell-active NS2B-NS3 protease (Zika Virus) specific inhibitors from NCATS' collection of small molecules using qHTS.
# Four assay panel was created to identify potential Zika Virus inhibitors. Namely, (1) GU unlinked NS2B-NS3 AMC tagged protease qHTS, (2) GU unlinked NS2B-NS3 Rhodamine tagged protease qHTS, (3) NINDS linked NS2B-NS3 AMC tagged protease qHTS, (4) NINDS linked NS2B-NS3 Rhodamine tagged protease qHTS. Active compounds were re-acquired and re-screened to confirm inhibition. Inhibitors were further screened against various confirmatory and counterscreens in dose response format.
# Early Translation Branch (ETB)
# National Center for Advancing Translational Sciences (NCATS), Rockville, MD
# National Institute of Health (NIH), Bethesda, Maryland
# 1536-well Furin BOC-RVRR-AMC Protocol:
# Human recombinant Furin Serine Protease was purchased from Peprotech (catalog #450-47; full length; Rocky Hill, NJ). Briefly, 3 microL of enzyme (final concentrations of 5 nM), in assay buffer (100 mM HEPES pH 7.0, 1 mM CaCl2 with 0.01% Triton X-100) were dispensed into a 1,536-well solid-bottom black plate (Greiner Bio One, Monroe, NC). Twenty-three nL of compounds (final concentration range 7.28 nM to 114 microM) or control Furin Inhibitor I (Dec-RVKR-CMK; final concentration range 0.248 nM to 8.12 microM) were transferred via Wako Pin-tool (Wako Automation, Richmond, VA). Samples were incubated (RT, protected from light) for 15 minutes followed by a 1 microL substrate addition of BOC-RVRR-AMC (final concentration of 2 microM; Km = ~15 muM90). Plates were then read immediately on a ViewLux High-throughput CCD imager (PerkinElmer, Waltham, MA) equipped with standard UV fluorescence optics (340(30) nm excitation, 450(20) nm emission), then incubated (37C, protected from light) for 15 or 30 minutes (~9% conversion). The change in fluorescence intensity over the 15-minute reaction period was normalized against no-inhibitor and no-enzyme controls and the resulting percent inhibition data were fitted to a 4-parameter Hill equation. Furin Inhibitor I was used as intraplate control.
# Potency is read from the fitted curve at half-maximal effect.
Structure (SMILES),"activity change, negative = inhibition",Potency
O=c1c(O)c(-c2ccc(O)cc2)oc2cc(O)cc(O)c12,7.29%,–
C[C@H](NC(=O)C(=O)Nc1ccccc1C(C)(C)C)C(=O)N[C@@H](CC(=O)O)C(=O)COc1c(F)c(F)cc(F)c1F,-1.65%,–
NC(=O)c1ccc2nc(-c3ccc(Oc4ccc(Cl)cc4)cc3)[nH]c2c1,–,34 µM (active)
Cc1cc(OCCCc2c(C(=O)O)n(Cc3cccnc3)c3c(-c4c(COc5ccc(N6CCN([S+](C)(=O)[O-])CC6)cc5)nn(C)c4C)cccc23)cc(C)c1Cl,–,21.5 µM (active)
NC(=O)c1cccc2[nH]c(-c3ccc([C@H]4CCCN4)cc3F)nc12,–,21.5 µM (active)
O=C(O)c1c(Cl)c(Cl)c(Cl)c(Cl)c1-c1c2cc(I)c(=O)c(I)c-2oc2c(I)c(O)c(I)cc12,3.93% [at 114 µM],–
Cc1ccn(-c2ccc(-c3ncco3)cc2)c(=O)c1-c1ccc2nc(N)ncc2c1,–,21.5 µM (active)
CC1(C)CCC(CN2CCN(c3ccc(C(=O)NS(=O)(=O)c4ccc(NCC5CCOCC5)c([N+](=O)[O-])c4)c(Oc4cnc5[nH]ccc5c4)c3)CC2)=C(c2ccc(Cl)cc2)C1,–,inactive
CC=CCC(C)C(O)C1C(=O)NC(CC)C(=O)N(C)CC(=O)N(C)C(CC(C)C)C(=O)NC(C(C)C)C(=O)N(C)C(CC(C)C)C(=O)NC(C)C(=O)NC(C)C(=O)N(C)C(CC(C)C)C(=O)N(C)C(CC(C)C)C(=O)N(C)C(C(C)C)C(=O)N1C (stereo not drawn),–,0.0152 µM (active)
CC(=O)Nc1ccc([C@H](C)C(=O)Nc2ncc(C(C)C)s2)cc1,-1.5%,–
COc1ccc2cc(-c3nc(-c4ccc(S(C)=O)cc4)[nH]c3-c3ccncc3)ccc2c1 (stereo not drawn),–,3.83 µM (active)
CS(=O)c1ccc(-c2nc(-c3ccc(F)cc3)c(-c3ccncc3)[nH]2)cc1 (stereo not drawn),–,24.1 µM (active) and 21.5 µM (active)
CC1CCC(C(=O)N(c2cc(C#CC(C)(C)C)sc2C(=O)O)C2CCC(O)CC2)CC1 (stereo not drawn),0.33%,–

# Source: PubChem BioAssay (NCATS)
